Measurements taken from PubChem BioAssay AID1159537 (DiRusso Lab, Biochemistry Department, University of Nebraska, 2015).
In all, about 44,000 compounds went through this assay and about 370 (0.84%) were called active. The sample holds actives, similar compounds and a random draw of the others, so the mix is not that of the screen. No rule for the calls is given here.

Experiment: compounds raising algal triacylglycerol storage – qHTS, Chlamydomonas reinhardtii, primary screen (AID 1159537);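 also: hits raise Nile Red signal meaning more stored TAG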
Conditions: Chlamydomonas reinhardtii TAG, Nile Red fluorescence, 72 h; screened at 10 µM (by protocol)
For `COc1cccc(OCCOc2ccc(C)cc2OC)c1`, the outcome was “inactive”. With `O=[N+]([O-])c1ccccc1OCCCCN1CCCCC1` the outcome was “inactive”. In the case of `COc1ccc(C(=O)N2CCC(C(=O)Nc3ccc(OCc4ccccc4)cc3)CC2)cc1`, the outcome is reported as “inactive”. With `Fc1ccccc1OCCN1CCCC1` the outcome was “inactive”. For `O=C(COc1ccc(Cl)cc1)Nc1ccc(F)c(F)c1`, the outcome was “inactive”. For `O=C(COc1ccc([N+](=O)[O-])cc1)Nc1ccc(Cl)cc1`, the outcome was “inactive”. In the case of `O=C(c1ccc(CN2CCOCC2)cc1)N(Cc1ccccc1)Cc1ccccc1`, the outcome is reported as “active”. For `Cc1cccc(OCC(=O)Nc2cc(-c3nc4ncccc4o3)ccc2C)c1`, the outcome was “inactive”. With `Cc1ccc2oc(-c3ccc(C)c(N)c3)nc2c1` the outcome was “inactive”. In the case of `CCCCOc1ccc(N2C(=O)CC(N3CCN(c4ccccn4)CC3)C2=O)cc1` (stereo unspecified), the outcome is reported as “inactive”. With `CC(=O)Nc1ccc(NC(=O)c2ccc(F)cc2)cc1` the outcome was “inactive”. For `O=C(Nc1ccccc1)N1CCN(Cc2ccccc2)CC1`, the outcome was “inactive”. For `Cc1ccc(C(=O)c2ccc(N3CCN(C)CC3)c([N+](=O)[O-])c2)cc1`, the outcome was “active”. For `O=C(/C=C/c1ccc(-c2ccccc2Cl)o1)c1ccco1`, the outcome was “inactive”. For `Cc1nnc(NC(=O)CSc2nnnn2-c2ccc(Cl)cc2)s1`, the outcome was “inactive”. With `CCn1c2c(c3cc([N+](=O)[O-])ccc31)CCCC2=O` the outcome was “inactive”. For `O=C(O)c1ccc(C(=O)O)c(S(=O)(=O)c2cc(C(=O)O)ccc2C(=O)O)c1`, the outcome was “inactive”. For `O=C(C1=C(O)C(=O)N(c2ncccn2)C1c1cccc([N+](=O)[O-])c1)c1ccco1` (stereo unspecified), the outcome was “inactive”. With `CCC1CCC(N2CCN(CC)CC2)CC1` (stereo unspecified) the outcome was “active”. In the case of `O=C(O)c1sc2cc(F)ccc2c1Cl`, the outcome is reported as “inactive”. With `Cc1cc(C)c(S(=O)(=O)NCCCN2CCOCC2)cc1Br` the outcome was “active”. For `Cc1ccc(OCCOCCN2CCN(C)CC2)c(Br)c1`, the outcome was “inactive”. In the case of `NCCNc1ccc([N+](=O)[O-])c(N2CCCCC2)c1`, the outcome is reported as “inactive”. In the case of `O=C(Cc1ccc(F)cc1)NCc1ccncc1`, the outcome is reported as “inactive”. With `CC1(C)CC(=O)c2cnc3cc(-c4ccccc4)nn3c2C1` the outcome was “inactive”. For `O=C1CCC(=O)N1c1ccc(S(=O)(=O)c2ccc(N3C(=O)CCC3=O)cc2)cc1`, the outcome was “inactive”. With `NC(=O)c1ccc2[nH]c3c(c2c1)CCCC3` the outcome was “inactive”. In the case of `Cc1ccc(C(=O)CNc2ccc(F)cc2)cc1`, the outcome is reported as “inactive”. For `O=C(Nc1ccc(OCC(=O)N2CCOCC2)cc1)c1cc(F)c(F)cc1Cl`, the outcome was “inactive”. For `O=C(Nc1cccc(Cl)c1)Nc1ccccn1`, the outcome was “inactive”. For `CCOc1ccccc1C(=O)Nc1ccc([N+](=O)[O-])cc1OC`, the outcome was “inactive”. In the case of `CS(=O)(=O)N(CC(=O)N1CCCCCC1)c1cccc(Cl)c1Cl`, the outcome is reported as “inactive”. With `CC(=O)c1ccc(NC(=O)c2ccc(CN(c3ccccc3)S(C)(=O)=O)cc2)cc1` the outcome was “inactive”. With `NC(=O)c1c(NC(=O)COc2ccc([N+](=O)[O-])cc2)sc2c1CCCC2` the outcome was “inactive”. With `Clc1ccc(-n2nnnc2SCc2nn[nH]n2)cc1` the outcome was “inactive”. In the case of `NC(=O)CN(Cc1ccccc1Cl)S(=O)(=O)c1ccc(Cl)cc1`, the outcome is reported as “inactive”. With `Cc1ccc(OCCOCCN2CCOCC2)c([N+](=O)[O-])c1` the outcome was “active”. For `Cc1cc(Cl)ccc1NC(=O)c1cccnc1`, the outcome was “inactive”. With `CCCC1CCc2c(sc(NC(=O)C3C4C=CC(C4)C3C(=O)O)c2C(N)=O)C1` (stereo unspecified) the outcome was “inactive”. For `O=C1CC(N2CCc3ccccc3C2)C(=O)N1c1ccc([N+](=O)[O-])cc1` (stereo unspecified), the outcome was “active”. With `COc1ccc(C2C(=C(O)c3ccc(C)cc3)C(=O)C(=O)N2c2ccccn2)cc1` (stereo unspecified) the outcome was “inactive”. In the case of `CCCC(=O)Nc1cccc(NC(=O)COc2ccc(C)c(C)c2)c1`, the outcome is reported as “inactive”. With `C(=C\c1ccccc1)/CN1CCN(CC2CCCCC2)CC1` the outcome was “active”. In the case of `CCN(CC)CCCOc1ccc(C)cc1[N+](=O)[O-]`, the outcome is reported as “inactive”. With `CCOc1ccc2nc(SCC(=O)NC(C)=O)sc2c1` the outcome was “inactive”. With `NC(N)=NS(=O)(=O)c1ccc(NC(=O)c2ccc([N+](=O)[O-])cc2)cc1` the outcome was “inactive”. For `COc1ccc(Nc2nc(Nc3ccc(OC)cc3)nc(N3CCNCC3)n2)cc1`, the outcome was “inactive”. In the case of `COc1cccc(NC(=O)Nc2nnc(-c3cccc(OC)c3)s2)c1`, the outcome is reported as “inactive”. With `CNC(=O)C(=O)NCCc1ccccc1` the outcome was “inactive”. With `NC(=O)CCSc1ccc(Cl)cc1` the outcome was “inactive”. In the case of `O=S(=O)(Nc1cccc(O)c1)c1ccc(-c2ccccc2)cc1`, the outcome is reported as “inactive”. For `O=S(=O)(CCc1ccccc1)Nc1ccccc1`, the outcome was “inactive”. With `NC(=O)c1ccc(NC(=O)C(Sc2ccccc2)c2ccccc2)cc1` (stereo unspecified) the outcome was “inactive”. In the case of `Cc1ccc(C(=O)Nc2cccc(O)c2)cc1S(=O)(=O)N1CCC(C)CC1`, the outcome is reported as “inactive”. With `COc1ccc(CSc2nnc(-c3ccc(Cl)cc3Cl)o2)cc1[N+](=O)[O-]` the outcome was “inactive”. For `O=C(Nc1ccccc1F)C1CC(=O)N(c2ccccc2F)C1` (stereo unspecified), the outcome was “inactive”. In the case of `CC1=C(C(=O)Nc2ccc(C)cn2)C(c2cccc(Cl)c2Cl)C2=C(CCCC2=O)N1` (stereo unspecified), the outcome is reported as “inactive”. With `CC1(C)Cc2ccccc2/C(=C(\C#N)C(=O)Nc2cccc([N+](=O)[O-])c2)N1` the outcome was “inactive”. With `CCOc1ccccc1NC1=NS(=O)(=O)c2ccccc21` the outcome was “inactive”. For `Cc1ccccc1N(C(F)F)S(=O)(=O)c1cc([N+](=O)[O-])ccc1C`, the outcome was “inactive”. In the case of `O=C(Nc1ccccc1)Nc1ccccc1C(=O)N1CCOCC1`, the outcome is reported as “active”. With `COc1ccc(CC(=O)NC(c2ccccc2)c2ccccc2)cc1OC` the outcome was “inactive”. In the case of `CCOc1ccccc1NC(=O)COc1ccc(Br)c(C)c1`, the outcome is reported as “inactive”. With `CN(C)CCCn1cnc2ccccc21` the outcome was “inactive”. In the case of `Cc1ccc(C(=O)N2CCN(c3ccccc3)CC2)cc1`, the outcome is reported as “inactive”. For `CC(=O)Nc1ccc(CN2CCN(c3ccc(C(C)=O)cc3)CC2)cc1`, the outcome was “inactive”. For `COc1ccc(N=C2NC(=O)CC(C(=O)Nc3ccc(Cl)cc3)S2)cc1` (stereo unspecified), the outcome was “inactive”. In the case of `C=CCNC(=O)COc1ccc(C)cc1Br`, the outcome is reported as “inactive”. For `Clc1cc(Br)ccc1OCCCCN1CCOCC1`, the outcome was “active”. With `CC(=O)NS(=O)(=O)c1ccc(NC(=O)C2C3C=CC(C3)C2C(=O)O)cc1` (stereo unspecified) the outcome was “inactive”. For `COC(=O)NC(c1ccc(Br)cc1)C(Cl)(Cl)Cl` (stereo unspecified), the outcome was “inactive”. For `CCOc1ccc(NC(=O)C(=O)NCc2ccccc2OC)cc1`, the outcome was “inactive”. With `COc1ccc(OC)c(NC(=O)CC2CCCCC2)c1` the outcome was “inactive”. In the case of `COc1cc(/C=C(\C#N)c2nc3ccc(C)cc3[nH]2)c(Br)cc1O`, the outcome is reported as “inactive”. In the case of `O=C(Nc1cccc(Cl)c1Cl)c1ccc(CN2CCOCC2)cc1`, the outcome is reported as “inactive”. For `COc1ccc(S(=O)(=O)N2CCN(c3ccccc3F)CC2)cc1OC`, the outcome was “inactive”. In the case of `Cc1cccc(C)c1OCC(=O)Nc1ccc([N+](=O)[O-])cc1`, the outcome is reported as “inactive”. With `O=C(CCCOc1ccc(Cl)cc1Cl)N1CCCC1` the outcome was “inactive”. With `Cc1ccc(CN2CCOCC2)c(C)c1` the outcome was “inactive”. With `COc1ccc(Cl)cc1N(CC(=O)NCC1CCCO1)S(C)(=O)=O` (stereo unspecified) the outcome was “inactive”. In the case of `Clc1ccc(-c2nnc3ccc(NCc4ccccc4)nn23)cc1`, the outcome is reported as “inactive”.
